Test results: ChEMBL document CHEMBL1201862, “PubChem BioAssay data set” (2004)
Hit rate of the full screen: of about 400,000 compounds, about 2,100 (0.53%) were called active. Inconclusive results (about 14%) are left out. This is one part of a sample in which actives are shown more often than they occur. The rule behind the calls is not given here.

target: Ataxin-2 (Homo sapiens) (UniProt Q99700); assay: qHTS for Inhibitors of ATXN expression.; format: functional
Sequence (Q99700 whole entry): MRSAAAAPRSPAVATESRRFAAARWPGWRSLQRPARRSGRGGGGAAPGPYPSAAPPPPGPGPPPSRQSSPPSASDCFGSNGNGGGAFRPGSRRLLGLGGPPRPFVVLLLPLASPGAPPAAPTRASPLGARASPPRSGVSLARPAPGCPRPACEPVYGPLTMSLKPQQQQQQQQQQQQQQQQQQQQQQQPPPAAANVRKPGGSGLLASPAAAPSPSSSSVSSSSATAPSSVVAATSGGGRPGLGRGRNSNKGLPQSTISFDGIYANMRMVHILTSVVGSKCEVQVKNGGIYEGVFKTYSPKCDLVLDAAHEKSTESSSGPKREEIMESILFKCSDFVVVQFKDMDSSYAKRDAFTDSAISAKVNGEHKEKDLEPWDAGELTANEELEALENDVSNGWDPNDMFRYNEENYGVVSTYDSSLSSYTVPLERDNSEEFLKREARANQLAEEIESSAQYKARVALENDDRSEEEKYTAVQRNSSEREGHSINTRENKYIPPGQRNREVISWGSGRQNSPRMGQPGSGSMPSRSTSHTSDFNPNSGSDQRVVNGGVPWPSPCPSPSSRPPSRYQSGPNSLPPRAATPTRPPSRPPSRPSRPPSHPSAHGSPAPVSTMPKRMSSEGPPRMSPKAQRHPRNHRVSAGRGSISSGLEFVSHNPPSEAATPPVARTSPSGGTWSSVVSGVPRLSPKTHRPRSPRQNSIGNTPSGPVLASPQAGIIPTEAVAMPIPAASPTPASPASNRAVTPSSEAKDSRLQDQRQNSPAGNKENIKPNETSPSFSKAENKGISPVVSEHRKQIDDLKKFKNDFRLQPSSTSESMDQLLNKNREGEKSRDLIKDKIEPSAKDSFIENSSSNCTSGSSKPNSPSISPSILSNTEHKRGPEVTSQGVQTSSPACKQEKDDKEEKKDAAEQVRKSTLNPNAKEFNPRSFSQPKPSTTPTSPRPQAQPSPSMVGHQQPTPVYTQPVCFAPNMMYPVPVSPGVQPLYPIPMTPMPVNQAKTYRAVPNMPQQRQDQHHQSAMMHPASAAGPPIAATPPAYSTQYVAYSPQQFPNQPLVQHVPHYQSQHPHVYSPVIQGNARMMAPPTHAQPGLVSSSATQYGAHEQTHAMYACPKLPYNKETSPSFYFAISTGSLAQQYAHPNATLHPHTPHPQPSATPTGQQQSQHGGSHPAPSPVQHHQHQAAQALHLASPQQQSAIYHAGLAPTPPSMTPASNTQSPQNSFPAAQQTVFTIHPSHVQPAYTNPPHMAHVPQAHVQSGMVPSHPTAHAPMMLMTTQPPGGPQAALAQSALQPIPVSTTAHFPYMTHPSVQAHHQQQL

Structure (SMILES)	Potency
Cc1cccc(OC(=O)c2ccc3c(=O)n4c(nc3c2)CCC4)c1	inactive
COC(=O)c1nc2n(n1)C(c1cc(OC)ccc1OC)C=C(c1ccc(Br)cc1)N2 (configuration not stated)	inactive
O=C(CCCCCn1c(=S)[nH]c2ccc(N3CCOCC3)cc2c1=O)NCc1ccc2c(c1)OCO2	inactive
COc1ccc(OCC(O)Cn2c(=N)n(Cc3ccccc3)c3ccccc32)cc1 (configuration not stated)	35.5 µM (active)
COc1ccc2c(Sc3ccc(Cl)cc3)c(C(=O)NCCCN3CCCCC3)[nH]c2c1	39.8 µM (active)
COCOCCn1cc(CN2CCS(=O)(=O)N(Cc3ccc(-c4ccc(Cl)c(Cl)c4)cc3)C(C)C2=O)nn1 (configuration not stated)	22.4 µM (active)
N#CC1=C(N)Oc2cc(N)ccc2C1c1ccccc1Cl (configuration not stated)	inactive
CC1=C(C(=O)c2ccccc2)C(c2ccc(O)cc2)NC(S)=N1 (configuration not stated)	inactive
O=C(c1ccc(Cl)cc1)C1CCN(C(=O)c2ccccc2F)CC1	inactive
COc1ccc(CNCCC(c2ccc(OC(C)C)cc2)C(C)C)cc1OC (configuration not stated)	25.1 µM (active)
Oc1ccc(-c2nccc(-c3ccc(Cl)cc3)n2)cc1	inactive
Brc1ccc(N/N=C(/N=Nc2nn[nH]n2)c2ccccc2)cc1	35.5 µM (active)
COc1ccc2sc(-c3ccc(N(C)C)cc3)c(C#CCO)c2c1	inactive
COc1ccc2nc(S)cc(C)c2c1	inactive
NC(COCc1ccccc1)c1csc(NC(=O)Nc2cccc(Cl)c2)n1 (configuration not stated)	25.1 µM (active)
CCC(C(=O)NCCc1ccccc1)c1ccccc1 (configuration not stated)	inactive
CCc1cccc(NC(=O)CCS(=O)(=O)c2ccc(Br)cc2)c1	inactive
CCOC(=O)C1(C)C(=O)CC2c3nc4ccccc4cc3CN2C1=O (configuration not stated)	inactive
Cc1cccc(NS(=O)(=O)c2ccc3nc(O)cc(C(=O)OC(C)C(=O)Nc4ccc([N+](=O)[O-])cc4)c3c2)c1 (configuration not stated)	inactive
CCCOc1ccc(/C=N/Nc2cccc([N+](=O)[O-])c2)c(O)c1	inactive
CC(C)CN1C(=O)/C(=C/c2c[nH]nc2-c2ccccc2)SC1=S	39.8 µM (active)

Structure (SMILES)	Potency
CCOC(=O)N1CCN(S(=O)(=O)c2c(C)nc3scc(C)n3c2=O)CC1	inactive
Cc1oc(C(N)=O)cc1COc1ccc(C(N)=O)cc1	inactive
CCOC(=O)c1c(NC(=O)C2=C(C)N=C(S)NC2c2ccc(C)cc2)sc(C)c1C (configuration not stated)	inactive
Nc1c(C(=O)c2ccccc2)sc(Nc2ccc(Cl)c(Cl)c2)c1C(=O)Nc1ccccc1	28.2 µM (active)
COc1cc2nc(CN3CCN(S(=O)(=O)c4ccc(C)c(C)c4)CC3)nc(O)c2cc1OC	inactive
O=C(CN1C(=O)NC2(CCCCC2)C1=O)Oc1ccc2c(C(F)(F)F)cc(=O)oc2c1	inactive
Nc1nnn(CC(=O)N/N=C/c2ccncc2)n1	inactive
COc1ccc(C/C(C)=N/NC(=S)Nc2ccccc2)cc1	35.5 µM (active)
CC(C)C[C@@H](COCc1cccc(Cl)c1)N1CCN(C(=O)c2ccc(C(F)(F)F)cc2)CCC1=O	22.4 µM (active)
OCCN(CCO)c1ccc(C(c2ccccc2Cl)c2ccc(N(CCO)CCO)cc2Cl)c(Cl)c1	39.8 µM (active)
Fc1cccc(Cl)c1CNc1ccc(N2CCCC2)cc1	inactive
CC(C)(C)c1ccccc1NC(=O)c1cnn2c(C(F)F)cc(-c3ccccc3)nc12	inactive
O=C(CCl)Nc1cccc(-c2cnc3ccccc3n2)c1	3.98 µM (active)
CCCNC(=O)c1ccc(SCC(=O)N(CC)CC)c([N+](=O)[O-])c1	inactive
Cc1cccc(OCCCC(=O)N2CCCCCC2)c1C	inactive
CC1=CC(=O)C(Sc2ccc(C)cc2)=CC1=O	inactive
CCc1cc(=O)oc2cc(C)cc(O)c12	inactive
N#Cc1ccccc1S(=O)(=O)N1CCN(C(=O)CCC2CCCC2)CC1	inactive
N#Cc1ccccc1CSc1nc2ccsc2c(=O)n1Cc1ccccn1	inactive
CN(C1CCCCC1)S(=O)(=O)c1ccc(SCC(=O)C(C)(C)C)nc1	inactive
C[C@]12CCCC[C@@H]1CC[C@@H]1[C@@H]2CC[C@@]2(C)[C@H]1CC[C@@]2(O)CNCCO	inactive

Structure (SMILES)	Potency
CCc1ccc(C2=CC(c3cccc(Br)c3)n3nnnc3N2)cc1 (configuration not stated)	inactive
Cc1cc(S(=O)(=O)c2cc3ccc(O)c(C)c3oc2=O)ccc1F	inactive
COc1ccc(/N=c2\oc3c(OC)cccc3cc2C(=O)NCc2ccco2)c(OC)c1	22.4 µM (active)
CNS(=O)(=O)c1ccc2c3c(cccc13)C(=O)N2	inactive
CCOC(=O)CCS(=O)(=O)c1nc(-c2ccccc2)cc(C(F)(F)F)n1	31.6 µM (active)
CCOC(=O)c1sc(-c2cccc(C(F)(F)F)c2)nc1O	inactive
Brc1ccc(C2CC(c3ccccc3)=Nc3ccccc3N2)cc1 (configuration not stated)	inactive
CCCCc1c(-c2ccccc2OC)ncn1Cc1ccc(-c2ccccc2)cc1	22.4 µM (active)
COc1cc2c(cc1/C=C1/NC(=O)N(CC(=O)Nc3ccccc3)C1=O)OCO2	inactive
CC(=O)Nc1ccc(/C(C)=N/Nc2nc(Nc3ccccc3)nc(N3CCOCC3)n2)cc1	inactive
O=C(COC(=O)C1CC(=O)N(Cc2ccccc2)C1)Nc1cccc([N+](=O)[O-])c1 (configuration not stated)	inactive
CN(C)c1ccc2c(O)ccnc2c1	inactive
O=C(Nc1ccc2c(c1)OCCO2)c1cccnc1Oc1ccc(Cl)cc1	inactive
Cc1cccc(N2CC(C(=O)Nc3ccc(S(=O)(=O)Nc4nccs4)cc3)CC2=O)c1C (configuration not stated)	inactive
C=CCNC(S)=Nc1ccc(Br)cc1F	inactive
CCOC(=O)/C(=C\c1ccc(Cl)cc1)c1nc(O)c2c(C)c(C)sc2n1	39.8 µM (active)
COc1ccc(OC)c(Nc2cc(C(=O)NCc3ccccc3)c3ccccc3n2)c1	inactive
Cc1ccc(Sc2c([N+](=O)[O-])c(=O)n(C)c3ccccc23)cc1	28.2 µM (active)
CCCCCCN1C[C@@H](n2cc(COC(=O)c3ccccc3)nn2)[C@H](O)C[C@@H]1c1ccc(C)cc1	22.4 µM (active)
COc1cccc(-n2cnnc2S)c1	inactive
